Experimental findings from PubChem BioAssay (NCI) are described below.

This is part of a sample that, as a whole, favours compounds with a hit. Of some 83,000 tested, about 20% had one in any assay.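 The test compound was applied at a single concentration to cells in 96-well plates for 48 hours, and percent growth was recorded.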 A number with no mark means an inactive call. Calls of active or inactive are those of the source. Rule for the calls: active = growth percent below 10; inactive = the rest.

In this experiment the test system is HL-60(TB) leukemia. The experiment can be described thus: NCI-60 one-dose screen, 48 h (100 = growth as untreated, 0 = no growth, -100 = all killed). To be noted: 10 µM unless noted.
Turning to `COC(=O)c1c2c(c(C)[n+]([O-])c1C)C(=O)C=C(NCc1cccc(OC)c1)C2=O`, the growth is -37.3% (active). Turning to `Cc1ccc(C2CC3c4ccccc4C2C2CCCCN32)cc1` (centres undefined), the growth is 52.8%. For `NC(N)=N/N=C(/c1ccccc1)c1ccc(F)cc1`, the growth is -70.6% (active). Regarding `CC1SC(c2ccc(Cl)cc2)N(CCc2cccs2)C1=O` (centres undefined), the growth was -3.88% (active). With `NC(N)=N/N=C/c1ccccc1` the figure was 99.5%. On to `Cc1ccc2c(c1)c(Sc1ccc(C(=O)NO)cc1)c1n2CN(C)CC1`, for which the growth is 21.4%. Next, `Oc1ccc(Nc2nccc(-c3ccc4ccccc4c3)n2)cc1`: 7.93% (active). With `CC1C(=O)CCCC1=O` the figure was 118%; with `COC(=O)c1ccc(C2Nc3ccc(S(=O)(=O)Nc4ccc(C)c(C)c4)cc3C3OCCC23)cc1` (centres undefined), 59.3%; with `COc1cc2c(cc1OC)-c1ccc3cc4c(cc3c1N(CCCn1ccnc1)C2)OCO4`, 3.45% (active). For `COc1ccc(/C(C)=C(\c2ccc(Cl)cc2)c2ccc(OCCN3CCCCCC3)cc2)cc1F`, the growth was -15.4% (active). For the molecule `CCCCCCNC(=O)Nc1ccc2cc3ccc(NC(=O)NCCCCCC)cc3nc2c1`, the growth is -49% (active). With `CCN1CCN(C(=O)[C@]23CC[C@@H](C)[C@H](C)[C@@H]2C2=CC[C@@H]4[C@@]5(C)C/C(=C/c6ccncc6)C(=O)C(C)(C)[C@@H]5CC[C@@]4(C)[C@]2(C)CC3)CC1` the figure was -33.1% (active); with `Nc1nc(N)c2nc(CNc3ccc(C(=O)CC(CCC(=O)O)C(=O)O)cc3)cnc2n1` (centres undefined), 49%; with `CC1(c2ccccc2)OC1C(=O)O` (centres undefined), 103%. With `Cc1ccc(S(=O)(=O)c2ccc3[nH]c(=O)[nH]c(=O)c3c2)cc1` the figure was 89.3%; with `O=C(O)c1ccccc1C(=O)c1ccc(I)cc1`, 93.1%. Next, `COc1cc(-c2nc(SCCC(C)C)nc(N3CCOCC3)c2C#N)cc(OC)c1OC`: 95.2%. In the case of `CCOC(=O)N/N=C\C(C)=N\NC(=O)OCC`, the growth was 92.9%. Next, `N#Cc1nc(C#N)c(Sc2ccccc2)c(Sc2ccccc2)c1Sc1ccccc1`: -37.2% (active); `C/C=C(/C)C(=O)O[C@@H]1CC(C)(C)CC2C34OC(=O)[C@@]21CC[C@@]3(C)[C@]1(C)CCC2C(C)(C)C(=O)CC[C@]2(C)C1C[C@@H]4O` (some centres undefined): 6.92% (active). As for `O=C1C=CC(=O)N1c1ccc(O)cc1`, the growth is 112%. For `O=C(/C=C\c1ccc(O)c(O)c1)c1ccccc1O`, the growth is 11.6%. With `c1ccc(-c2c(-c3ccccc3)[n+](Cc3ccc4ccccc4c3)c(-c3cccc4ccccc34)n2Cc2ccc3ccccc3c2)cc1`, the growth is -46.8% (active).

In the case of `Clc1nn2c(Cn3cnc4c(NCc5ccccc5)ncnc43)nnc2c2ccccc12`, the growth was 23%.

Take `O=C1/C(=C/c2ccccc2)CN(C(=O)c2cccnc2)C/C1=C\c1ccccc1`: the growth is -8.8% (active). `Cc1cc(O)c(C(C)(C)C)cc1Sc1cc(C(C)(C)C)c(O)cc1C`: the growth was -20.9% (active). Take `CC(C)(C)OC(=O)N1CCc2c(sc3ncnc(N/N=C/c4cccc5ccccc45)c23)C1`: the growth is 11.5%. With `COc1ccc(/C=C/C(=O)c2ccc(Nc3nc(NCCO)nc(Nc4ccc(Cl)cc4)n3)cc2)cc1` the figure was 94%.

For the molecule `CN1CCCc2cc(/C=C3/SC(=S)N(CCc4ccc(O)cc4)C3=O)ccc21`, the growth was 8.87% (active).

As for `C#CCNCCN1C(=O)c2ccc3c4c(ccc(c24)C1=O)C(=O)N(CCNCC#C)C3=O`, the growth is -18.4% (active). Next, `N#Cc1nc(-c2ccccc2)oc1S(=O)(=O)N1CCN(c2ccc(F)cc2)CC1`: 28.1%.

Turning to `COC1OC(C(O)C(O)CO)C(O)C(O)C1O` (centres undefined), the growth is 108%.

`COc1cc(/C=C/C(=O)N2c3ccccc3CC2C)c(OC)c2c1OCO2` (centres undefined): the growth was 91.7%. With `NC1=NC(c2cccc(Br)c2)c2sc3ccc(Cl)cc3c2N1` (centres undefined) the figure was 102%.

For `O=C(O)CCCCSCCCCC(=O)O`, the growth is 97.8%. Consider `O=C(CNc1nnc(-c2ccc(Cl)cc2)o1)Nc1ccc(-c2nc3ccccc3s2)cc1`, for which the growth is 93.7%. In the case of `Cc1cc2nc(CO)[nH]c2cc1C`, the growth was 89.7%.

Consider `CC(=O)NC(N)=S`, for which the growth was 70.8%.
